Measured values reported in the supplement of paper PMC10849652.
About 7,900 targets were measured; listed, in parts, are those with a hit and a random draw of the rest. About 0.6% of all pairs of compound and target were hits. A number with no mark means an inactive call.

Assays:
Assay in all cases: log2 fold change, soluble protein after heating vs DMSO (PISA); higher = thermal stabilisation; K562 cells, 10 uM, 30 min; active = over 0.2 and 3.5 SD of the protein, either way, in both replicates (recomputed)
[1] = compound: Cc1ccc(NC(=O)c2ccc(CN3CC[C@H](N(C)C)C3)c(C(F)(F)F)c2)cc1Nc1nccc(-c2cncnc2)n1 [bafetinib]
Procedure, shortened: (§1)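 Values are thermal stability changes relative to control samples and are taken from duplicates. They are stated as log2 fold changes. Before quantification by TMTpro 16plex LC-MS/MS with equalised channel sums, K562 cells at 2×10^6 cells/mL were treated with 10 μM compound for 30 min, heated in aliquots for 3 min across 48°C-58°C, pooled, extracted in PBS with 0.5% NP-40 at 4°C, and centrifuged at 21,000xg for 90 min to give the soluble supernatant.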

[2] = compound: Cc1cccc(CC(=O)N2CCc3c2ccc(-c2cn(C)c4ncnc(N)c24)c3F)n1
Procedure, shortened: as §1

[3] = compound: Cc1cn(-c2cc(NC(=O)c3ccc(C)c(Nc4nccc(-c5cccnc5)n4)c3)cc(C(F)(F)F)c2)cn1 [nilotinib]
Procedure, shortened: as §1

[4] = compound: Cc1nc(Nc2n[nH]c3c2CN(C(=O)N[C@H](CN(C)C)c2ccccc2)C3(C)C)c2sccc2n1
Procedure, shortened: as §1

[5] = compound: Cc1nc(Nc2ncc(C(=O)Nc3c(C)cccc3Cl)s2)cc(N2CCN(CCO)CC2)n1 [dasatinib]
Procedure, shortened: as §1

[6] = compound: Cc1ncc(-c2ccnc(Nc3ccc(S(C)(=O)=O)cc3)n2)n1C(C)C
Procedure, shortened: as §1

[7] = compound: Cn1cc(-c2ccc3c(c2)CCN3C(=O)Cc2cccc(C(F)(F)F)c2)c2c(N)ncnc21
Procedure, shortened: as §1

[8] = compound: Cn1cc(-c2ccc3nnc(C(F)(F)c4ccc5ncccc5c4)n3n2)cn1
Procedure, shortened: as §1

[9] = compound: Cn1cncc1[C@@](N)(c1ccc(Cl)cc1)c1ccc2c(c1)c(-c1cccc(Cl)c1)cc(=O)n2C [tipifarnib]
Procedure, shortened: as §1

[10] = compound: FC(F)(F)c1ccc(/C=C/c2nc(COc3ccc(CCCCn4ccnn4)cc3)co2)cc1 [mubritinib]
Procedure, shortened: as §1

[11] = compound: NC(=O)Nc1cc(-c2cccc(F)c2)sc1C(=O)N[C@H]1CCCNC1
Procedure, shortened: as §1

[12] = compound: NC(=O)c1cnc(N[C@@H]2CCCC[C@@H]2N)nc1Nc1cccc(-n2nccn2)c1
Procedure, shortened: as §1

[13] = compound: NC1(c2ccc(-c3nc4ccn5c(=O)[nH]nc5c4cc3-c3ccccc3)cc2)CCC1
Procedure, shortened: as §1

[14] = compound: NCC(=O)Nc1ccc(-n2nc(C(F)(F)F)cc2-c2ccc3c(ccc4ccccc43)c2)cc1
Procedure, shortened: as §1

[15] = compound: Nc1ccccc1NC(=O)c1ccc(CNC(=O)OCc2cccnc2)cc1 [entinostat]
Procedure, shortened: as §1

[16] = compound: O=C(CCCCCCC(=O)Nc1ccccc1)NO [vorinostat]
Procedure, shortened: as §1

[17] = compound: O=C(CCCCCCNC(=O)c1cnc(N(c2ccccc2)c2ccccc2Cl)nc1)NO [citarinostat]
Procedure, shortened: as §1

[18] = compound: O=C(O)c1ccc2c(c1)nc(Nc1cccc(Cl)c1)c1ccncc12 [silmitasertib]
Procedure, shortened: as §1

[19] = compound: O=C1NC(=O)C(c2cnc3ccccn23)=C1c1cn2c3c(cc(F)cc13)CN(C(=O)N1CCCCC1)CC2
Procedure, shortened: as §1

[20] = compound: c1cc(OCCN2CCCCC2)cc(-c2n[nH]c3ccc(-c4nnc[nH]4)cc23)c1
Procedure, shortened: as §1

Sequence of UniProt Q16850 (Q16850 whole entry, looked up): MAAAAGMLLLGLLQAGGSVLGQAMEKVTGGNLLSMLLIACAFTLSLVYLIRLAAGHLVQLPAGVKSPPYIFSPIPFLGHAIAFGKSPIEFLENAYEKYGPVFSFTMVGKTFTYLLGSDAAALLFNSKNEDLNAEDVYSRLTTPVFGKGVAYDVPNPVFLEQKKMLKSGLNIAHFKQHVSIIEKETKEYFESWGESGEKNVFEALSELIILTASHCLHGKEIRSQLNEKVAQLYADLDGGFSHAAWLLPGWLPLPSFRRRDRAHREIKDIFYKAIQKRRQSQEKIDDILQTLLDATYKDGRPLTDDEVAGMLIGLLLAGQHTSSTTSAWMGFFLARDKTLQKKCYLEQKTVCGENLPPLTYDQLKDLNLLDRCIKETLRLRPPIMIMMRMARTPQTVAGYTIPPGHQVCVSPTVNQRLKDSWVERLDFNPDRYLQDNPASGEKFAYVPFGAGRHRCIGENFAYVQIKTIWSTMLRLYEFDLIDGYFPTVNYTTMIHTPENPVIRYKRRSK
Sequence of UniProt P39656 (P39656 whole entry, looked up): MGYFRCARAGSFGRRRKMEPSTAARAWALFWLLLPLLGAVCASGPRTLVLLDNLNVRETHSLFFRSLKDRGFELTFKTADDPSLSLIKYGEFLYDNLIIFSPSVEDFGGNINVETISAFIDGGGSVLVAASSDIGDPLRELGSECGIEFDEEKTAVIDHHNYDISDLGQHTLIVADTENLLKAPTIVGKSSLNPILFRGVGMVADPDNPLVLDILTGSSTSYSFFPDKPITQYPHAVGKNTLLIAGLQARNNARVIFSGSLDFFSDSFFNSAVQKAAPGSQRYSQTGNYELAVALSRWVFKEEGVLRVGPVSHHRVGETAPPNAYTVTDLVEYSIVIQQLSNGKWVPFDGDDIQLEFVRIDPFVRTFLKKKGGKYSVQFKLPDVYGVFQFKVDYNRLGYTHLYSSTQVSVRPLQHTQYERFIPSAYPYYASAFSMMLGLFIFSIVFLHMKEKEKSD
Sequence of UniProt Q9GZT9 (Q9GZT9 whole entry, looked up): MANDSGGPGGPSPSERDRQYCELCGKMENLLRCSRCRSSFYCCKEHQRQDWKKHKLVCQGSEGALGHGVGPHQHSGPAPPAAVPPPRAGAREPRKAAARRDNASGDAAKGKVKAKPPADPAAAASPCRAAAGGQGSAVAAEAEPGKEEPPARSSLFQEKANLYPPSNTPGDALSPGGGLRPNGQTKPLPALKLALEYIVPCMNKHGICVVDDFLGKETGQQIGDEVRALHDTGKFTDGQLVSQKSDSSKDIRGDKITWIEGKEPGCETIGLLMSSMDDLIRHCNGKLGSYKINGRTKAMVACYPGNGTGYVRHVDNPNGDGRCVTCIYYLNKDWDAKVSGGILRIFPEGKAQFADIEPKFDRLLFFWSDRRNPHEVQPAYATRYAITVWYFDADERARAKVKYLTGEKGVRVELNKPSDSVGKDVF
Sequence of UniProt P10619 (P10619 whole entry, looked up): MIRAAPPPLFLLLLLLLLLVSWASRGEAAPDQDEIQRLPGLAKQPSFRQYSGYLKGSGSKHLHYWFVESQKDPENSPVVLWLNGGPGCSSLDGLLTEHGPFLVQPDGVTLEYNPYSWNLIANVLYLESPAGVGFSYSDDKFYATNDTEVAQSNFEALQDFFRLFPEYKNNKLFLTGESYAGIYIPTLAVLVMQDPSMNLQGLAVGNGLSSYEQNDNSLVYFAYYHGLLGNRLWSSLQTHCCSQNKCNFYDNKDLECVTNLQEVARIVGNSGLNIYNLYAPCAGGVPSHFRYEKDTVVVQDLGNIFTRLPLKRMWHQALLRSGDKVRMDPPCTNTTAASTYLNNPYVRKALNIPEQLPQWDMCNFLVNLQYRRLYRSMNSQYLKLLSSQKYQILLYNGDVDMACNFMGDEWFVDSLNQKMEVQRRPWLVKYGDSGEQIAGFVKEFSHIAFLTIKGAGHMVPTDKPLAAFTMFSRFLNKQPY
Sequence of UniProt P09622 (P09622 whole entry, looked up): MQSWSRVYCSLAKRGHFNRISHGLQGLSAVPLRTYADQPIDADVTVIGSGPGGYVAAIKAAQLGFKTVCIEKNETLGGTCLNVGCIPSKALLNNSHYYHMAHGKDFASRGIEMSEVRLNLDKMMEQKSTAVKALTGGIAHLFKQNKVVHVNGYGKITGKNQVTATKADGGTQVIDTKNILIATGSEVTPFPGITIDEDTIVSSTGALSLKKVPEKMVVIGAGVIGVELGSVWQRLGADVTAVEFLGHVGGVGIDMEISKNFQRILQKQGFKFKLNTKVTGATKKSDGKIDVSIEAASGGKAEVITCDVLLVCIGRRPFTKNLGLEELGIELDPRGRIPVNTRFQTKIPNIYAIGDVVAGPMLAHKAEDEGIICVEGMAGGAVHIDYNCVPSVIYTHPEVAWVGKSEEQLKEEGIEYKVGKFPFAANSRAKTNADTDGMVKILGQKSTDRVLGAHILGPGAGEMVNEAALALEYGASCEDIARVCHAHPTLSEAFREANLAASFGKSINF
Sequence of UniProt P12259 (P12259 whole entry, looked up): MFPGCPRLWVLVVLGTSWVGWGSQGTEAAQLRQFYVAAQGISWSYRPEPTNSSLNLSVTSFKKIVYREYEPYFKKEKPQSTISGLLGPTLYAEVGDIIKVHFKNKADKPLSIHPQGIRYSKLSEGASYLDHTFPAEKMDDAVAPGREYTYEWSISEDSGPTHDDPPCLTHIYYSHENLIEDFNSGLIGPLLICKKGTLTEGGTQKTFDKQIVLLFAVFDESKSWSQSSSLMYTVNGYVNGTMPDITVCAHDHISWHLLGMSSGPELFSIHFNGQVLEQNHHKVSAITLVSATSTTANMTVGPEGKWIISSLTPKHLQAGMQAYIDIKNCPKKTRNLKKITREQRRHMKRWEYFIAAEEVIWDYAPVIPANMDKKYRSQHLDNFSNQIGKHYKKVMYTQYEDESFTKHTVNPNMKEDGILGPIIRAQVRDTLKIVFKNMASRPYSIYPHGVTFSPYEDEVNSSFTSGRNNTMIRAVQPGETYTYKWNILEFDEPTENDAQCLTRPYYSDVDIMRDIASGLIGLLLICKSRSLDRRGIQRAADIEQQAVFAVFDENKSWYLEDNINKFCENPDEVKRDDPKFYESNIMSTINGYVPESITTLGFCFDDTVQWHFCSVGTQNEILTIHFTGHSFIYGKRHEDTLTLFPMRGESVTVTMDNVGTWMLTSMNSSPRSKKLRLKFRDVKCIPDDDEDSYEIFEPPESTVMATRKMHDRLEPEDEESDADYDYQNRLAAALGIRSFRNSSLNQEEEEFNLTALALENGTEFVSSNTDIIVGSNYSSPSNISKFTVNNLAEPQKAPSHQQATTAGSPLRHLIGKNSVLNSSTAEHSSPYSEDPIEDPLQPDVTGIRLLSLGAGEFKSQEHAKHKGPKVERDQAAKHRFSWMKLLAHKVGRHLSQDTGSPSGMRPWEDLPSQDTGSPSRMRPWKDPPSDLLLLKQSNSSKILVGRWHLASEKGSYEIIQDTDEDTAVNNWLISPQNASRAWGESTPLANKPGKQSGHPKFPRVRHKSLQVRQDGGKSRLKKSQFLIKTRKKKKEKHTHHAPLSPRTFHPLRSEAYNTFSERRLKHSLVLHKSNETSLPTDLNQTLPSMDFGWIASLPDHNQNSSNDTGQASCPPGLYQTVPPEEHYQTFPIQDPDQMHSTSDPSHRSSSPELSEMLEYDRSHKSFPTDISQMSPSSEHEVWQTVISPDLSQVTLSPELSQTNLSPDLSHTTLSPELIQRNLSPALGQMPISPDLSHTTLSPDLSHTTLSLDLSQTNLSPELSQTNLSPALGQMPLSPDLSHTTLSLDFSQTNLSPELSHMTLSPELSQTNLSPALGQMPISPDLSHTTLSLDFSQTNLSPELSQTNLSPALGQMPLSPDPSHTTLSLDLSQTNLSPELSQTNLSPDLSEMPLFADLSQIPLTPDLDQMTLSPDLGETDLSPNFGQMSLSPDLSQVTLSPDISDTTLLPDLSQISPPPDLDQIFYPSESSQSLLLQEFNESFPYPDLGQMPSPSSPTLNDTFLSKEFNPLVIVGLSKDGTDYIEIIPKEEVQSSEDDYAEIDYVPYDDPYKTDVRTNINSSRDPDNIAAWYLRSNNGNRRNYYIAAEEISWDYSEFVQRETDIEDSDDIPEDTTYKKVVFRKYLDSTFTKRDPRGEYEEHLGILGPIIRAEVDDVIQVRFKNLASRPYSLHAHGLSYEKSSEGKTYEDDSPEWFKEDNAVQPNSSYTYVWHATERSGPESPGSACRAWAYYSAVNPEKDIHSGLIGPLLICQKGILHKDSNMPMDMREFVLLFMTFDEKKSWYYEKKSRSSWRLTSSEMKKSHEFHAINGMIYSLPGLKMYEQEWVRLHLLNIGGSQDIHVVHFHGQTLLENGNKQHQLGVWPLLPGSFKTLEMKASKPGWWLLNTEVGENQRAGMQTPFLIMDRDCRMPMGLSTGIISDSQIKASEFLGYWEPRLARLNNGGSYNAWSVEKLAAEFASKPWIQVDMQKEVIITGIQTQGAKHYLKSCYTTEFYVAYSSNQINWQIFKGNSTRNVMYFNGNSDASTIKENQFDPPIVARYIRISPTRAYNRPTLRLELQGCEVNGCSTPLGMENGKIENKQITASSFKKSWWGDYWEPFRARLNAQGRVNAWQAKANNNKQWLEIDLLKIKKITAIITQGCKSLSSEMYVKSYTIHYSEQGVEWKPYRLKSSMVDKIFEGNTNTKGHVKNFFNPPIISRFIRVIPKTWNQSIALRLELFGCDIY
Sequence of UniProt Q9C073 (Q9C073 whole entry, looked up): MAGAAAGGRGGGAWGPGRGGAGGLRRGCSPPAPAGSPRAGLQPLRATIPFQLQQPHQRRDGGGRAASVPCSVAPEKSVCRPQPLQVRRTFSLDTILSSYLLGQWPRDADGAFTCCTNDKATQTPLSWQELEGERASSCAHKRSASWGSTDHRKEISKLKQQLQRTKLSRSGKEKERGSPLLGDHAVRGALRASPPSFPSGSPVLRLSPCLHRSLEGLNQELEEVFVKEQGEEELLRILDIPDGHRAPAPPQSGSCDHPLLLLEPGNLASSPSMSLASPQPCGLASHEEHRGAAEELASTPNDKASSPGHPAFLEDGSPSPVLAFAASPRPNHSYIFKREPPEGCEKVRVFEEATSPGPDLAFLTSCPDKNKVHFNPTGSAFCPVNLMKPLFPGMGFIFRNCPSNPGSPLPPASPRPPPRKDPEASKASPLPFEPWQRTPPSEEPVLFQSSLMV

Target	log2 fold change [1]	log2 fold change [2]	log2 fold change [3]	log2 fold change [4]	log2 fold change [5]	log2 fold change [6]	log2 fold change [7]	log2 fold change [8]	log2 fold change [9]	log2 fold change [10]	log2 fold change [11]	log2 fold change [12]	log2 fold change [13]	log2 fold change [14]	log2 fold change [15]	log2 fold change [16]	log2 fold change [17]	log2 fold change [18]	log2 fold change [19]	log2 fold change [20]
DCUN1D1 (UniProt Q96GG9)	-0.083	0.026	-0.025	-0.018	-0.047	0	0.008	0.03	-0.059	0.015	-0.024	-0.048	-0.102	-0.01	0.016	0.002	0.054	0.002	-0.098	-0.02
CTSA (UniProt P10619)	-0.595 (active)	-0.04	0.052	0.015	0.112	-0.001	0.019	0.005	0.16	0.007	0.031	0.092	-0.067	-0.013	0.001	-0.03	-0.005	0.044	-0.023	0.134
EEF1D isoform 2 (UniProt P29692)	0.025	-0.011	-0.066	-0.01	-0.051	0	-0.007	-0.044	-0.103	0.081	-0.02	-0.06	-0.034	-0.105	0.018	-0.02	0.017	0.108	-0.001	-0.067
DLD (UniProt P09622)	-0.028	-0.042	0.034	-0.018	-0.025	-0.066	-0.04	0.015	-0.008	-0.429 (active)	0.003	0.007	-0.088	0.033	-0.013	-0.02	0.011	-0.042	-0.004	-0.093
CYP51A1 (UniProt Q16850)	0.02	-0.019	0.156	-0.03	0.092	-0.016	-0.016	-0.143	1.27 (active)	0.047	-0.018	-0.004	0.024	-0.033	-0.045	0.119	0.006	0.001	0.964 (active)	-0.112
F5 (UniProt P12259)	-0.076	-0.02	0.021	0.019	0.05	0.023	0.072	0.111	0.153	-0.089	-0.095	-0.08	0.048	-0.024	-0.045	-0.016	-0.019	0.127	0.084	0.002
ERLIN1 (UniProt O75477)	0.041	0.094	-0.153	0.032	-0.031	0.004	-0.11	0.002	0.026	-0.053	0.083	-0.068	-0.066	-0.043	0.111	0.074	-0.01	-0.009	0.084	-0.045
EEF1G isoform 2 (UniProt P26641)	0.033	0.083	-0.034	-0.03	-0.032	0.045	-0.03	-0.05	-0.124	0.028	-0.005	-0.039	-0.1	0.011	0.036	0.059	0.035	0.014	0.003	-0.046
DDB1 (UniProt Q16531)	-0.019	-0.025	-0.004	0.027	0.046	-0.016	0.011	-0.001	-0.014	0.023	0.027	-0.025	-0.024	-0.004	-0.022	-0.021	0.02	-0.002	-0.018	-0.03
DNAAF2 (UniProt Q9NVR5)	-0.075	0.057	0.023	0.002	-0.049	0	-0.037	0.036	0.004	0.026	0.039	0.025	-0.042	-0.044	-0.06	0	-0.034	0.016	-0.003	-0.03
DDOST (UniProt P39656)	-0.035	-0.001	-0.005	0.033	0.016	-0.039	-0.04	0	0.047	-0.022	0.003	-0.013	-0.057	0.014	0.007	-0.036	0.017	0.05	-0.017	-0.116
EHBP1L1 (UniProt Q8N3D4)	0.194	-0.006	-0.081	-0.218	-0.123	0.256	0.005	0.006	-0.039	0.007	-0.091	-0.04	-0.039	-0.039	0	0.054	0.041	0.015	-0.043	-0.101
DNAH11 (UniProt Q96DT5)	0.097	-0.396	0.101	0.015	-0.036	0.072	-0.441	0.126	0.344	-0.276	-0.099	-0.064	0.346	0.044	-0.032	-0.24	-0.213	0.197	-0.098	-0.09
EGLN1 (UniProt Q9GZT9)	-0.031	-0.018	0.066	-0.026	-0.073	-0.036	-0.01	0.017	0.016	-0.116	0.095	-0.016	-0.043	-0.029	-0.009	0.021	0.034	0.024	0.014	-0.178
DHCR24 (UniProt Q15392)	1.39 (active)	-0.001	-0.03	0.025	0.127	0.577	0.292	0.043	-0.006	0.47	-0.022	-0.037	0.048	-0.024	-0.082	-0.012	0	-0.018	0.041	1.08 (active)
FAM117A (UniProt Q9C073)	-0.021	0.004	-0.047	-0.083	-0.046	-0.018	0.016	0.032	0.039	0.024	-0.135	0	-0.05	-0.03	0.046	-0.011	0.043	-0.422 (active)	0.038	-0.251 (active)
